Reference: PubChem BioAssay AID1159580 (chemical genetic matrix, 2015)
“And” between values parts separate entries of the source, which are not always exact repeats. Equal entries are not always repeated. Out of some 5,500 compounds screened, about 2,000 (36%) were called active. Not shown: some 18% with an inconclusive outcome. Cut-off read from the data, not from the text of the source: active = normalized growth mostly below about 0.91 (no sharp cut-off); inconclusive = no clear call, values can overlap the other calls; inactive = mostly above about 0.92. The list shows a part of the results.

Test: chemical genetic growth profiling, strain panel (AID 1159580);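 note: tested at 20 µM; growth read once vehicle control cultures reached saturation at 30 °C; 1 = growth at the plate median or of vehicle wells; lower values mean less growth of the strain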
Details: S. cerevisiae deletion strains, growth OD

Measured: normalized growth

CCCCCC(=O)O[C@]1(C(C)=O)CCC2C3CCC4=CC(=O)CC[C@]4(C)C3CC[C@@]21C (some centres undefined)
inactive: locus YAL013W, strain DEP1, hits give low values 1.02 | locus YAL021C, strain ccr4, hits give low values 1 | locus YAL026C, strain drs2, hits give low values 1.03 | locus YAL030W, strain snc1, hits give low values 1 | locus YBL061C, strain skt5, hits give low values 1 | locus YBR009C, strain hhf1, hits give low values 1.01 | locus YBR021W, strain FUR4, hits give low values 0.948 | locus YBR023C, strain chs3, hits give low values 0.985 | locus YBR171W, strain sec66, hits give low values 0.993 | locus YBR229C, strain ROT2, hits give low values 1.01 | locus YBR231C, strain swc5, hits give low values 0.991 | locus YBR279W, strain paf1, hits give low values 1 | locus YCL011C, strain gbp2, hits give low values 1.01 | locus YCL016C, strain dcc1, hits give low values 1 | locus YCL029C, strain bik1, hits give low values 1.01 | locus YCL061C, strain MRC1, hits give low values 0.971 | locus YCL069W, strain vba3, hits give low values 1.01 | locus YCR088W, strain abp1, hits give low values 0.995 | locus YDL005C, strain med2, hits give low values 0.996 | locus YDL035C, strain GPR1, hits give low values 1.02 | locus YDL040C, strain nat1, hits give low values 1.01 | locus YDL074C, strain BRE1, hits give low values 1.01 | locus YDL101C, strain DUN1, hits give low values 1.01 | locus YDL134C, strain PPH21, hits give low values 1.01 | locus YDL185W, strain tfp1, hits give low values 1.02 | locus YDL192W, strain arf1, hits give low values 1.01 | locus YDR001C, strain nth1, hits give low values 1.01 | locus YDR069C, strain doa4, hits give low values 0.995 | locus YDR101C, strain arx1, hits give low values 1.01 | locus YDR137W, strain rgp1, hits give low values 1.01 | locus YDR150W, strain NUM1, hits give low values 1.02 | locus YDR159W, strain sac3, hits give low values 0.976 | locus YDR162C, strain NBP2, hits give low values 0.996 | locus YDR195W, strain ref2 1.02 | locus YDR297W, strain sur2, hits give low values 1 | locus YDR318W, strain mcm21, hits give low values 1 | locus YDR334W, strain swr1, hits give low values 0.999 | locus YDR335W, strain msn5, hits give low values 1.01 | locus YDR388W, hits give low values 1.01 | locus YDR392W, strain spt3, hits give low values 0.91 | locus YDR502C, strain sam2, hits give low values 1.01 | locus YEL003W, strain gim4, hits give low values 1.02 | locus YEL037C, strain rad23, hits give low values 1 | locus YEL061C, strain CIN8 (second series), hits give low values 1 | locus YEL061C, strain CIN8, hits give low values 1 | locus YER015W, strain faa2, hits give low values 0.997 | locus YER016W, strain bim1, hits give low values 0.988 | locus YER110C, hits give low values 1.02 | locus YER111C, strain swi4, hits give low values 0.991 | locus YER155C, strain BEM2 (second series), hits give low values 1.01 | locus YER155C, strain BEM2, hits give low values 1.01 | locus YER167W, strain BCK2, hits give low values 1.01 | locus YFR010W, strain ubp6, hits give low values 1.02 | locus YGL078C, strain dbp3, hits give low values 1.01 | locus YGL086W, strain mad1, hits give low values 1.01 | locus YGL167C, strain pmr1, hits give low values 0.989 | locus YGL173C, strain kem1, hits give low values 1.01 | locus YGL227W, strain vid30, hits give low values 1 | locus YGL240W, strain doc1, hits give low values 0.976 | locus YGL248W, strain PDE1, hits give low values 1.01 | locus YGL253W, strain hxk2, hits give low values 1.01 | locus YGR135W, strain pre9, hits give low values 1.01 | locus YGR252W, strain gcn5, hits give low values 0.974 | locus YHR013C, strain ard1, hits give low values 1.01 | locus YHR027C, strain rpn1, hits give low values 0.999 | locus YHR030C, strain SLT2, hits give low values 1.03 and 0.978 | locus YHR079C, strain IRE1 (second series), hits give low values 1.01 | locus YHR079C, strain IRE1, hits give low values 0.976 | locus YHR094C, strain hxt1, hits give low values 1 | locus YHR129C, strain ARP1, hits give low values 1.01 | locus YHR142W, strain chs7, hits give low values 1.02 | locus YHR200W, strain rpn10, hits give low values 1.01 | locus YIL066C, strain RNR3, hits give low values 1.02 | locus YIL073C, strain SPO22, hits give low values 1.04 | locus YIL125W, strain kgd1, hits give low values 1.01 | locus YIR030C, strain dcg1, hits give low values 1.01 | locus YJL092W, strain hpr5, hits give low values 1.01 | locus YJL095W, strain BCK1 (second series), hits give low values 1 | locus YJL095W, strain BCK1, hits give low values 1.02 and 0.987 | locus YJL115W, strain asf1, hits give low values 1 | locus YJL129C, strain trk1, hits give low values 0.946 | locus YJL134W, strain LCB3, hits give low values 0.98 | locus YJL154C, strain vps35, hits give low values 1.02 | locus YJL164C, strain tpk1, hits give low values 1.01 | locus YJL166W, strain qcr8, hits give low values 1 | locus YJL168C, strain set2, hits give low values 1.01 | locus YJL187C, strain SWE1 (second series), hits give low values 1.01 | locus YJL187C, strain SWE1, hits give low values 0.997 | locus YJR043C, strain POL32, hits give low values 1.01
